Values joined by “and” are separate entries in the source; they are usually repeats but may differ in a detail not shown here. Identical values can stand only once. Where a structure was tested more than once in an assay, its records may differ in their call. Active and inactive are the calls of the source. Unless noted, calls come from the whole dose curve; as a rule, active = well fitted curve in the direction sought with a large enough effect in the repeat runs; inconclusive = weak or mixed curves; inactive = no such curve, though single readings can be large; an effect the other way counts as inactive or inconclusive.

Experiment [1] is described as follows: qHTS assay to identify small molecule antagonists of the thyroid receptor (TR) signaling pathway - cell viability counter screen (AID 743064). Note: nearly all actives have a fitted effect of over 50% in size. The method in brief:
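GH3.TRE-Luc rat pituitary cells carrying a TRE-luciferase reporter were treated with compound plus 1 nM T3 (final) for 23.5 h at 37 °C. Viability was then read in the same wells by CellTiter-Fluor fluorescence after a further 30 min.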

A short description of experiment [2]: qHTS assay to identify small molecule antagonists of the thyroid receptor (TR) signaling pathway (AID 743065). Note: nearly all actives have a fitted effect of over 55% in size. Note: potency is the fitted concentration of half-maximal effect. The method in brief:
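GH3.TRE-Luc rat pituitary cells (two TREs driving luciferase) were dosed with compound, then stimulated with 1 nM T3 (final) for 23.5 h at 37 C. ONE-Glo luminescence was the read-out, with CellTiter-Fluor fluorescence as the cytotoxicity counter-screen.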

Experiment [3] deals with thyroid hormone receptor (rat, GH3 cells). The experiment can be described thus: qHTS assay to identify small molecule agonists of the thyroid receptor (TR) signaling pathway (AID 743066; calls by dose curve).
The target in experiment [4] is Estrogen receptor (Homo sapiens) (UniProt P03372). Description: qHTS assay to identify small molecule antagonists of the estrogen receptor alpha (ER-alpha) signaling pathway (AID 743069; active = well fitted curve in the direction sought with a large enough effect in the signal ratio in the repeat runs, not every such curve was filed as active; inconclusive = weak or mixed curves, or effect the other way; inactive = no such curve, though single readings can be large or run the other way; the % refers to the signal ratio; note: potency is the fitted concentration of half-maximal effect). In outline:
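In this cell-based reporter format, GripTite HEK293 cells harbouring ER-alpha-UAS-bla were grown overnight with 2% charcoal-stripped FBS, dosed with DMSO-dissolved compounds, then challenged with 17beta-estradiol. After 18 hr at 37C, beta-lactamase activity was detected by FRET fluorescence.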

Experiment [5] is described as follows: qHTS assay to identify small molecule antagonists of the estrogen receptor alpha (ER-alpha) signaling pathway - cell viability counter screen (AID 743074; calls by dose curve; note: nearly all actives have a fitted effect of over 45% in size).
For experiment [6], the target named is Estrogen receptor (Homo sapiens) (UniProt P03372). The experiment can be described thus: qHTS assay to identify small molecule agonists of the estrogen receptor alpha (ER-alpha) signaling pathway (AID 743075; calls by dose curve).
Sequence of Estrogen receptor (Homo sapiens) (P03372 whole entry, looked up): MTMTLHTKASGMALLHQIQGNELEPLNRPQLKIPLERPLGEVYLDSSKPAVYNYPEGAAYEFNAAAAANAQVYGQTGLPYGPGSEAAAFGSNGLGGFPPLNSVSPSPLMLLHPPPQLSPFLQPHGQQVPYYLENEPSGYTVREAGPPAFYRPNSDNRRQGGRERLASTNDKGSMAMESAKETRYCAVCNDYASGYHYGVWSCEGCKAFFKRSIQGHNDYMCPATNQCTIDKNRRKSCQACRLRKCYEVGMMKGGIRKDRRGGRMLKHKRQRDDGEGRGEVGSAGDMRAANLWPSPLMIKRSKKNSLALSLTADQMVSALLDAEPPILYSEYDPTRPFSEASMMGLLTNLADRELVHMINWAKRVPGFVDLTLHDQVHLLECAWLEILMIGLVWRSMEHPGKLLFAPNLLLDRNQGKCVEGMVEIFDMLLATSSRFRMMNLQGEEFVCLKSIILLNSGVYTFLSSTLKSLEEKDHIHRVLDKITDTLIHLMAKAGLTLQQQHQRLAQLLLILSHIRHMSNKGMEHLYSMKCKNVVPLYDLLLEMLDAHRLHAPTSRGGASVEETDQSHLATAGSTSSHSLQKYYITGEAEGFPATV
Experiment [7] shares this target. Description: qHTS assay to identify small molecule agonists of the estrogen receptor alpha (ER-alpha) signaling pathway using the BG1 cell line (AID 743079). Note: nearly all actives have a fitted effect of over 20% in size. Note: potency is the fitted concentration of half-maximal effect. To be noted: BG1Luc4E2 cells, ERE-luciferase agonist, 22 h; activation: at 70.3 µM (top of the series).
Experiment [8] in a line: qHTS assay to identify small molecule antagonists of the estrogen receptor alpha (ER-alpha) signaling pathway using the BG1 cell line - cell viability counter screen (AID 743081).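 Note: compound given together with 17beta-estradiol as the ER stimulus; nearly all actives have a fitted effect of over 45% in size.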
Another experiment has as its target Aromatase (Homo sapiens) (UniProt P11511). The experiment can be described thus: qHTS assay to identify aromatase inhibitors (AID 743083). Note: nearly all actives have a fitted effect of over 55% in size. Note: potency is the fitted concentration of half-maximal effect.
The nature of experiment [9]: qHTS assay to identify aromatase inhibitors - cell viability counter screen (AID 743084).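 Note: cells stimulated with testosterone during compound exposure; nearly all actives have a fitted effect of over 55% in size.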
The target in experiment [10] is Aryl hydrocarbon receptor (Homo sapiens) (UniProt P35869). The experiment can be described thus: qHTS assay to identify small molecule that activate the aryl hydrocarbon receptor (AhR) signaling pathway (AID 743085).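 For activation: HG2L7.5c1 human HepG2 liver cells with stably integrated DRE-driven firefly reporter.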 Note: nearly all actives have a fitted effect of over 15% in size. Note: potency is the fitted concentration of half-maximal effect. The method in brief:
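HepG2 cells (HG2L7.5c1) stably carrying a firefly luciferase reporter driven by 20 dioxin responsive elements were exposed to compound for 24 h at 37C after a 5 h settling period; luminescence rise (ONE-Glo) indicated activation.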

Experiment [11] can be described thus: qHTS assay to identify small molecule that activate the aryl hydrocarbon receptor (AhR) signaling pathway - cell viability counter screen (AID 743086).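 Note: HepG2 liver cells carrying the AhR DRE luciferase reporter; nearly all actives have a fitted effect of over 45% in size.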 The method in brief:
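HepG2-AhR-luc (HG2L7.5c1) cells, 4000/well, treated 24 h at 37 C with compound; viability measured as CellTiter-Fluor fluorescence after 30 min in the same wells as the luciferase read.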

Experiment [12] has as its target Peroxisome proliferator-activated receptor gamma (Homo sapiens) (UniProt P37231). Description: qHTS assay to identify small molecule agonists of the peroxisome proliferator-activated receptor gamma (PPARg) signaling pathway (AID 743094; active = well fitted activation curve with a large enough effect in the signal ratio in the repeat runs, not every such curve was filed as active; inconclusive = weak or mixed curves, or effect the other way; inactive = no such curve, though single readings can be large or run the other way; the % refers to the signal ratio). The method in brief:
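Cells from the PPARg UAS-bla HEK293H line are plated and incubated 5 h at 37C. Compounds in DMSO are pinned in and left 17 h at 37C. LiveBLAzer B/G substrate is then added for 1 h at room temperature before fluorescence is measured.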

Experiment [13] has the same target. Description: qHTS assay to identify small molecule antagonists of the peroxisome proliferator-activated receptor gamma (PPARg) signaling pathway (AID 743191; calls by dose curve; note: nearly all actives have a fitted effect of over 30% in size). The method in brief:
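GeneBLAzer PPARg UAS-bla HEK293H cells, 5 h post-plating, exposed to compounds 17 h at 37C. LiveBLAzer B/G FRET substrate added for 1 h at room temperature; beta-lactamase reporter read by fluorescence intensity.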

Experiment [14] can be described thus: qHTS assay to identify small molecule antagonists of the peroxisome proliferator-activated receptor gamma (PPARg) signaling pathway - cell viability counter screen (AID 743194). Note: nearly all actives have a fitted effect of over 55% in size. In outline:
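Cytotoxicity counter screen in PPARg-bla HEK293H cells, same wells as reporter assay. Compounds plus 50 nM rosiglitazone (final) for 17 h at 37 C, then viability read by CellTiter-Glo luminescence.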

A short description of experiment [15]: qHTS assay for small molecule agonists of the antioxidant response element (ARE) signaling pathway (AID 743202; active = well fitted activation curve with a large enough effect in the signal ratio in the repeat runs, not every such curve was filed as active; inconclusive = weak or mixed curves, or effect the other way; inactive = no such curve, though single readings can be large or run the other way; the % refers to the signal ratio; note: potency is the fitted concentration of half-maximal effect). In outline: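 HepG2 ARE-bla cells; 16 h treatment at 37 C; FRET-based beta-lactamase fluorescence read after 2 h substrate incubation at room temperature.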
A short description of experiment [16]: qHTS assay for small molecule agonists of the antioxidant response element (ARE) signaling pathway - cell viability counter screen (AID 743203; calls by dose curve; note: nearly all actives have a fitted effect of over 55% in size). In outline: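 Cytotoxicity was tested in parallel with the ARE reporter screen. ARE-bla HepG2 cells were exposed to compounds for 16 hrs, and viability was taken from CellTiter-Glo luminescence.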
A short description of experiment [17]: qHTS assay for small molecule activators of the heat shock response signaling pathway - cell viability counter screen (AID 743209). Note: nearly all actives have a fitted effect of over 50% in size. In outline:
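Cytotoxicity counter screen run in parallel with the HSE beta-lactamase reporter, using the same wells. HeLa HSE-bla cells received compound for 5 h at 37 C; ATP-based CellTiter-Glo luminescence was measured after 30 min at room temperature.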

The nature of experiment [18]: qHTS assay for small molecule activators of the heat shock response signaling pathway (AID 743210; active = well fitted activation curve with a large enough effect in the signal ratio in the repeat runs, with a control signal flat, not every such curve was filed as active; inconclusive = weak or mixed curves; the % refers to the signal ratio;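 note: HeLa cells with beta-lactamase reporter driven by heat shock elements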). The method in brief: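 Following overnight attachment, HSE-bla HeLa cells received test compounds for 5 h at 37 C; beta-lactamase activity was then detected via FRET substrate fluorescence.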
Experiment [19] is described as follows: qHTS assay to identify small molecule antagonists of the estrogen receptor alpha (ER-alpha) signaling pathway using the BG1 cell line (AID 743080; calls by dose curve; note: nearly all actives have a fitted effect of over 25% in size; note: potency is the fitted concentration of half-maximal effect). The method in brief:
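Antagonist mode: compounds in DMSO were pinned onto BG1-Luc-4E2 cells alongside 17beta-estradiol agonist, incubated 21.5 h, and ERE-driven luciferase measured with ONE-Glo. Cytotoxicity was multiplexed using CellTiter-Fluor fluorescence.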

Sequence of Aryl hydrocarbon receptor (Homo sapiens) (P35869 whole entry, looked up): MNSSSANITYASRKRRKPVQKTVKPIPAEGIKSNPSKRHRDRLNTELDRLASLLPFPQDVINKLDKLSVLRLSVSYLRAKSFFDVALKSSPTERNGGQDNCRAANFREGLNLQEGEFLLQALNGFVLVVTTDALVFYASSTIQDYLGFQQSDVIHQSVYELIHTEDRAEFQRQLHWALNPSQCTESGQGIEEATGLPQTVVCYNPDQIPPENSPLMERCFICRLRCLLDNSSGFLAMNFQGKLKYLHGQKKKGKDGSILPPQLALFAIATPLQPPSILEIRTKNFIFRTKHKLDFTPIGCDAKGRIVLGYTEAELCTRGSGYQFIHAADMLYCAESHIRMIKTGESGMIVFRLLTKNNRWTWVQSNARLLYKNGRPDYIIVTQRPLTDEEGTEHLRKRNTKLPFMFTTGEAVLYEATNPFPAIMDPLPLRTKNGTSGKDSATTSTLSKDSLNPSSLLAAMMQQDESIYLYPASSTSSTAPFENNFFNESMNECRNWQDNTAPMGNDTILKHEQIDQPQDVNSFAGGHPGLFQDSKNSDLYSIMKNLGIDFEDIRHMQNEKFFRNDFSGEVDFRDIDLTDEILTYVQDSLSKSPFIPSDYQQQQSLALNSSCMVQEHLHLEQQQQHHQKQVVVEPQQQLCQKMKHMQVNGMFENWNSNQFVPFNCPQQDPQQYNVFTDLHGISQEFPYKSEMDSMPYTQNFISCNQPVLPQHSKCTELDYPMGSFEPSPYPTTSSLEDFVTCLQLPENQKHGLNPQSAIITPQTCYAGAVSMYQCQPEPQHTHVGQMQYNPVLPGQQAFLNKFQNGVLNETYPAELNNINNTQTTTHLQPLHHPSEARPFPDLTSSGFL
Sequence of Peroxisome proliferator-activated receptor gamma (Homo sapiens) (P37231 whole entry, looked up): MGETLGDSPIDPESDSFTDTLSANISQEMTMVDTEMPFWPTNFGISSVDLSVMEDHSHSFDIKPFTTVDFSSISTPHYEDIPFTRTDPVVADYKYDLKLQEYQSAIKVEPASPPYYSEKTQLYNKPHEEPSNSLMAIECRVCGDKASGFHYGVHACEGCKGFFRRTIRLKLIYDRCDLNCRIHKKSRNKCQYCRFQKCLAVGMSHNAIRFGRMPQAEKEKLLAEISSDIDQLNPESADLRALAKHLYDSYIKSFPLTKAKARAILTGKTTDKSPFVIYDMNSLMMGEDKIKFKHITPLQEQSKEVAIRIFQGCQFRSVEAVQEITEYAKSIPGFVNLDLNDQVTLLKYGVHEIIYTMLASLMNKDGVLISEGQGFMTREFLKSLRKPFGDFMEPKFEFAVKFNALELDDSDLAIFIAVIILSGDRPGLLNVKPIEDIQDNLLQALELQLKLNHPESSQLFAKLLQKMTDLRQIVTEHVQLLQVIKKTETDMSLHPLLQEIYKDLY
Sequence of Aromatase (Homo sapiens) (P11511 whole entry, looked up): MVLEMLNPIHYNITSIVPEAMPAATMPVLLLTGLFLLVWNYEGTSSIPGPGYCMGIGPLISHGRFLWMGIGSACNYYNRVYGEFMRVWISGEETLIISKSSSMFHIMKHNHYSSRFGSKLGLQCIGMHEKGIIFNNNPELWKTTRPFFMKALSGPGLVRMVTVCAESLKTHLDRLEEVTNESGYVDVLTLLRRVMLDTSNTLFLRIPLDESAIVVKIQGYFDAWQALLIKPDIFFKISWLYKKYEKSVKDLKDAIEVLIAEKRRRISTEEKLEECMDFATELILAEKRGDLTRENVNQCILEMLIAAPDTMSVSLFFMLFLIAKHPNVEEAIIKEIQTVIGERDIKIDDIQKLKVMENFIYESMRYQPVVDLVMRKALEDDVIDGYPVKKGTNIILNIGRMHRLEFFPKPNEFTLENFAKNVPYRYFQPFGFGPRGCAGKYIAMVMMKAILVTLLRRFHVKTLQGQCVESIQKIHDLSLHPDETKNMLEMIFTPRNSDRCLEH

On to `C=C(C)C(=O)OCCCCCCCCCCCCC`, for which the Potency entry in experiment [1], in experiment [2], in experiment [4], in [5], in experiment [6] and in experiment [7] was “inactive” each time. Moreover, the Potency entry (in experiment [8]; with Aromatase (Homo sapiens); in experiment [9]; in experiment [10]; in experiment [11]; in [12]) was “inactive” throughout. In addition, the Potency entry in experiment [13], in experiment [14], in experiment [15], in experiment [16], in experiment [17] and in experiment [18] was “inactive” throughout. The compound was classed as inactive in experiment [3].
Take `CCN(CC)CCNC(=O)COc1ccc(OC)cc1`: the Potency result in experiment [1], in experiment [2], in experiment [4], in experiment [5], in experiment [6] and in experiment [19] was “inactive” throughout. In addition, the Potency entry (in experiment [8]; with Aromatase (Homo sapiens); in experiment [9]; in experiment [10]; in [11]; in experiment [12]) was “inactive” each time. Further, the Potency result in experiment [13], in experiment [14], in experiment [15], in experiment [16] and in experiment [17] was “inactive” throughout. Further, in [3], the outcome was inactive. For the same compound, the Potency in [7] is 23.7 µM (active).
For `Nc1cccc2c1CN(C1CCC(=O)NC1=O)C2=O` (stereo unspecified), the Potency result in experiment [1], in experiment [2], in [4], in [5], in experiment [6] and in experiment [7] was “inactive” throughout. For the same compound, the Potency entry (in experiment [19]; in [8]; with Aromatase (Homo sapiens); in experiment [9]; in experiment [10]; in [11]) was “inactive” in each case. The Potency result in experiment [12], in [13], in experiment [14], in [15], in experiment [16] and in experiment [17] was “inactive” each time. Further, in [18], the Potency result was “inactive”. The compound was called inactive in experiment [3].
For the compound `C=CC(C)(CCC=C(C)C)OC(=O)CC(C)C` (stereo unspecified), the Potency entry in experiment [1], in [2], in experiment [4], in experiment [5], in [6] and in experiment [7] was “inactive” throughout. Moreover, the Potency entry (in experiment [19]; in experiment [8]; in the experiment with Aromatase (Homo sapiens); in [9]; in [10]; in experiment [11]) was “inactive” each time. In addition, the Potency entry in experiment [12], in experiment [13], in experiment [14], in [16], in experiment [17] and in [18] was “inactive” throughout. Also, the call in experiment [3] was inactive.
Consider `C=COCC(C)C`, for which the Potency result in [1], in [2], in [4], in experiment [5], in [6] and in [7] was “inactive” each time. Besides, the Potency result (in [8]; in the experiment with Aromatase (Homo sapiens); in [9]; in experiment [10]; in [11]; in experiment [12]) was “inactive” each time. Also, the Potency result in experiment [13], in experiment [15], in experiment [16], in experiment [17] and in experiment [18] was “inactive” in each case. Further, in experiment [3], the result was inactive.
For the compound `c1ccc(C[n+]2cccc3ccccc32)cc1`, the Potency result (in [1]; in [2]; in experiment [5]; in [6]; with Aromatase (Homo sapiens); in experiment [9]) was “inactive” in each case. Moreover, the Potency result in experiment [11], in experiment [12], in [13], in experiment [16], in experiment [17] and in experiment [18] was “inactive” each time. The compound was classed as inactive in [3]. Besides, the Potency in experiment [4] was 49 µM [inconclusive] (active); in [19] it was 61.1 µM (active).
Turning to `Clc1ccc(Nc2nnc(Cc3ccncc3)c3ccccc23)cc1`, the Potency result in experiment [1], in experiment [5], in [6], in experiment [7], in experiment [8] and in experiment [9] was “inactive” in each case. In addition, the Potency result in [12], in experiment [17] and in [18] was “inactive” in each case. For the same compound, the Potency is 13.3 µM (active) in [2]; 26.8 µM [inconclusive] (active) and inactive in experiment [4]; 21.1 µM (active) and 26.6 µM (active) in experiment [19]; 5.31 µM (active) and 13.3 µM (active) with Aromatase (Homo sapiens); 1.5 µM (active) and 841 nM (active) in experiment [10]; 21.1 µM (active) in experiment [15]. Besides, in [3], the result was inactive.

Source of the values: PubChem BioAssay (Tox21).
